This is a sample that favours compounds with a hit; in the whole collection about 19% have one here.
TDP1 cell CPT: DT40-hTDP1 cell growth loss with CPT; chicken DT40 Tdp1-/-;hTDP1 cells + 20 nM CPT, ATP luminescence, 48 h; Potency, µM (highest dose often 46.2 µM), for inactives: at the top dose activity change, negative = growth inhibition, most hits filed as inhibitors; actives 12% (n = 420,000); further: potency means the concentration at half of the fitted maximal effect; nearly all actives have a fitted effect of over 55% in size
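Cell growth measured by CellTiter-Glo luminescence after a minimum 48 h, 37 C compound exposure with 20 nM CPT in Tdp1-knockout DT40 cells stably expressing hTDP1, seeded 400/well; qHTS titration format.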
HT1080 IDH1KD tx: toxicity to HT-1080 IDH1 knockdown cells (counter line) | HT-1080 IDH1 knockdown viability, ATP luminescence, 48 h | Potency, µM (series often up to 46.1 µM), for the others: top-dose activity, negative = toxicity, usual class: cytotoxic | actives 2% (n = 360,000);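 further: potency means the concentration at half of the fitted maximal effect; 0% = DMSO wells and -100% = cell-free medium wells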
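Assay cells: HT-1080 with IDH1 knockdown, 750 per well, RPMI/5% FBS. Exposure: 48 h at 37 °C following 2 h pre-incubation. Read: CellTiter-Glo luminescence; fitted concentration-response, curve class assigned.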
uPA surface inh: blocks generation of uPA at the cell surface. actives 0.31% (n = 330,000). Potency, µM (highest dose often 38.3 µM), without a hit: at the top dose activity change, negative = inhibition, most hits filed as inhibitors. cell surface uPA generation assay, qHTS; active means well fitted inhibition curve with a large enough effect; inconclusive means small, poorly fitted or top-dose-only effect; inactive means no such curve, though single readings can be large or run the other way; tested in mouse RAW 264.7 cells; further: potency means the concentration at half of the fitted maximal effect; nearly all actives have a fitted effect of over 55% in size
IL1B secr inh: inhibitors of inflammasome signaling (IL-1 beta secretion) | activity change, % at 57.5 µM | actives 4.7% (n = 360,000) | THP-1 LPS/ATP IL-1B secretion, AlphaLISA, 16 h; active compounds read low; in the data active means activity change below about -50%; inconclusive means mostly about -30% to -49%
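Secreted IL-1B measured by AlphaLISA bead assay after 16 h compound exposure of THP-1 cells; compounds (final up to 57.5 uM) added 1 h before LPS (250 ng/mL) and ATP (1.25 mM) stimulation; lower signal means less secretion.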
DT40 TDP1 no CPT: qHTS for Inhibitors of human tyrosyl-DNA phosphodiesterase 1 (TDP1): qHTS in cells in absence of CPT | DT40 Tdp1-/- hTDP1 cells, no CPT, ATP luminescence, 48 h | Potency, µM (top dose mostly 46.2 µM), for the others: at the top dose activity change, negative = growth inhibition, actives largely listed as inhibitors | actives 15% (n = 420,000); further: potency means the concentration at half of the fitted maximal effect; nearly all actives have a fitted effect of over 55% in size
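Seeded 400 DT40-hTDP1 cells/well (vehicle DMSO, no 20 nM CPT); pinned compounds; ≥48 hr at 37 °C; CellTiter-Glo luminescence as viability measure.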
HT1080-NT tox: kills 2HG-producing HT-1080-NT fibrosarcoma cells | HT-1080-NT fibrosarcoma viability, CellTiter-Glo ATP luminescence, 48 h | Potency, µM (top dose mostly 46.1 µM), inactives show at the highest dose activity, negative = less viability, usual class: cytotoxic | actives 1.6% (n = 360,000) | AID 686970;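 further: NT is the 2HG producing partner of a matched IDH1 knockdown line; potency means the concentration at half of the fitted maximal effect; 0% = DMSO-treated cells and -100% = media-only wells without cells; nearly all actives have a fitted effect of over 55% in size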
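Read-out is CellTiter-Glo luminescence after 10 minutes at room temperature, following 48 hours' compound treatment of HT-1080-NT cells (750 cells/well, RPMI, 5% FBS, 37 degrees C).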
The depositor's hits bear a star; [ ] = another dose, or the depositor's remark. Unless noted, the call rests on the fitted dose curve; in most records, active means well fitted curve in the direction sought with a large enough effect; inconclusive means small, poorly fitted or top-dose-only effect, or another doubt; inactive means no such curve, though single readings can be large; an effect the other way counts as inactive or inconclusive. Unless noted, on the % scale 0 is the no-effect control and ±100 the full control effect.

What do the screens show for `O=C(NCC(c1ccco1)N1CCCC1)c1ccccc1F` (configuration not stated)?
TDP1 cell CPT: -3%; HT1080 IDH1KD tx: 0%; uPA surface inh: 1%; IL1B secr inh: 0; DT40 TDP1 no CPT: -2%; HT1080-NT tox: -2%

What do the screens show for `O=C(Nc1ccccc1C(=O)NC(Cc1ccccc1)C(=O)O)c1ccccc1` (configuration not stated)?
TDP1 cell CPT: -7%; HT1080 IDH1KD tx: 7%; uPA surface inh: 1%; IL1B secr inh: -11; DT40 TDP1 no CPT: -3%; HT1080-NT tox: 15%

What do the screens show for `Cc1cccc(C)c1-n1nnnc1C(c1cccc2ccccc12)N1CCN(C/C=C/c2ccccc2)CC1` (configuration not stated)?
TDP1 cell CPT: 4.6µM*; HT1080 IDH1KD tx: -27%; IL1B secr inh: -11; DT40 TDP1 no CPT: 5.8µM*; HT1080-NT tox: inconclusive

How did O=C(CSc1nc2cc(C(=O)NC3CCCC3)ccc2c(=O)n1CC1CCCO1)c1cccc(Cl)c1 (configuration not stated) do in these assays?
TDP1 cell CPT: 21µM*; DT40 TDP1 no CPT: 23µM*

What do the screens show for `C[C@@H](NC(=O)[C@@H]1CCCN1C(=O)[C@@H]1CCCN1C(=O)c1cccs1)c1ccccc1`?
TDP1 cell CPT: 2%; HT1080 IDH1KD tx: -11%; IL1B secr inh: 0; DT40 TDP1 no CPT: -12%; HT1080-NT tox: 7%

How did Cc1ccc(OCc2nnn(CC(=O)NS(=O)(=O)c3c(C)noc3C)c2-c2ccccc2)cc1 do in these assays?
TDP1 cell CPT: inconclusive; HT1080 IDH1KD tx: 9%; IL1B secr inh: 5; DT40 TDP1 no CPT: 1µM*; HT1080-NT tox: -12%

How did c1ccc(-c2csc3ncnc(NCC4COc5ccccc5O4)c23)cc1 (configuration not stated) do in these assays?
TDP1 cell CPT: 0.73µM*; HT1080 IDH1KD tx: -24%; uPA surface inh: -10%; IL1B secr inh: -4; DT40 TDP1 no CPT: 0.92µM*; HT1080-NT tox: -18%

Results for COc1ccc(C)c2sc(N(CCCN(C)C)C(=O)CS(=O)(=O)c3ccc(F)cc3)nc12 ?
TDP1 cell CPT: -50%; HT1080 IDH1KD tx: -24%; uPA surface inh: 1%; IL1B secr inh: inconclusive; DT40 TDP1 no CPT: -19%; HT1080-NT tox: 18µM*

What do the screens show for `Cc1ccc(Cc2c(-c3ccc(Cl)cc3)nc3c(C)cc(Br)cn23)cc1`?
TDP1 cell CPT: 23µM*; HT1080 IDH1KD tx: 16µM*; IL1B secr inh: 81; DT40 TDP1 no CPT: 16µM*; HT1080-NT tox: inconclusive

What do the screens show for `Cc1ccc(NC(=O)C(C)OC(=O)c2cc(=O)[nH]c3ccccc23)cc1S(=O)(=O)N1CCOCC1` (configuration not stated)?
TDP1 cell CPT: 2%; HT1080 IDH1KD tx: 18%; uPA surface inh: -3%; IL1B secr inh: 27; DT40 TDP1 no CPT: 8%; HT1080-NT tox: 5%

How did CCc1ccc2c(CN(C)Cc3ccc(OC(F)F)c(OC)c3)cc(=O)oc2c1 do in these assays?
TDP1 cell CPT: 18µM*; HT1080 IDH1KD tx: -6%; uPA surface inh: -12%; IL1B secr inh: -14; DT40 TDP1 no CPT: inconclusive; HT1080-NT tox: -1%

Results for COc1ccc(NC(=O)c2c3c(nc4ccccc24)CCC3)cc1 ?
TDP1 cell CPT: -6%; HT1080 IDH1KD tx: -11%; IL1B secr inh: -4; DT40 TDP1 no CPT: -6%; HT1080-NT tox: 2%[9.24 µM]

Results for Cc1cc(C(=O)COc2ccc(F)cc2Br)c(C)n1C1CC1 ?
TDP1 cell CPT: 15µM*; HT1080 IDH1KD tx: -11%; uPA surface inh: inconclusive; IL1B secr inh: inconclusive; DT40 TDP1 no CPT: 10µM*; HT1080-NT tox: -7%

What do the screens show for `Cc1ccc(-c2nc3cnccn3c2Nc2ccc(C(C)C)cc2)o1`?
TDP1 cell CPT: inconclusive; HT1080 IDH1KD tx: 6%; DT40 TDP1 no CPT: 10µM*; HT1080-NT tox: 4%

How did O=C(C1=C[C@H](c2ccccc2)C[C@H](OCc2ccc(CO)cc2)O1)N1CCN(Cc2ccc3c(c2)OCO3)CC1 do in these assays?
TDP1 cell CPT: inconclusive; HT1080 IDH1KD tx: -27%; uPA surface inh: 13%; IL1B secr inh: -53*; DT40 TDP1 no CPT: 21µM*; HT1080-NT tox: -29%

What do the screens show for `CCN1C(=O)[C@H]2[C@@H](c3ccc(-c4ccc(C(C)=O)cc4)c(OC)c3)N[C@@](Cc3ccccc3)(C(=O)OC)[C@H]2C1=O`?
TDP1 cell CPT: inconclusive; HT1080 IDH1KD tx: -2%; uPA surface inh: inconclusive; IL1B secr inh: inconclusive; DT40 TDP1 no CPT: inconclusive; HT1080-NT tox: -12%

Results for CCOC(=O)C1CCN(C(=O)CSc2n[nH]c(-c3ccc(F)cc3)n2)CC1 ?
TDP1 cell CPT: -23%; DT40 TDP1 no CPT: -16%

Results for COc1ccc(CNC(=O)c2cc(-c3cccs3)nc3ccccc23)c(OC)c1 ?
TDP1 cell CPT: 2.6µM*; DT40 TDP1 no CPT: inconclusive

How did Cc1ccc(NC(=O)Nc2c(C)n(C)n(-c3ccccc3)c2=O)c(Cl)c1 do in these assays?
TDP1 cell CPT: -2%; DT40 TDP1 no CPT: 2%

Results for COc1cc(NS(=O)(=O)c2ccc(NC(=O)c3ccccc3C(=O)O)cc2)nc(OC)n1 ?
TDP1 cell CPT: 10%; DT40 TDP1 no CPT: 5%

What do the screens show for `CCOc1ccc(C(=O)N/N=C/c2cccc3cccnc23)cc1`?
TDP1 cell CPT: 10µM*; HT1080 IDH1KD tx: inconclusive; uPA surface inh: -17%; IL1B secr inh: 163; DT40 TDP1 no CPT: 9.2µM*; HT1080-NT tox: inconclusive

What do the screens show for `Cc1ccn2c(-c3csc(NCc4ccccc4)n3)c(C)nc2c1`?
TDP1 cell CPT: inconclusive; HT1080 IDH1KD tx: inconclusive; uPA surface inh: -12%; IL1B secr inh: -21; DT40 TDP1 no CPT: 15µM*; HT1080-NT tox: inconclusive

Results for CN(C)S(=O)(=O)c1ccc2nc(NC(=O)c3cccnc3)sc2c1 ?
TDP1 cell CPT: -21%; HT1080 IDH1KD tx: 7%; uPA surface inh: -6%; IL1B secr inh: -7; DT40 TDP1 no CPT: -11%; HT1080-NT tox: 7%

High-throughput results (PubChem BioAssay)
